Holding throughout (design): scale not given: direction of the effect not stated beside the values
The target of assay [1] is Protein translocase subunit SecA (Escherichia coli (strain K12)) (UniProt P10408). Briefly: Assay to Identify E. coli SecA ATPase Inhibitors. Type of assay: functional. The settings on record: 30 µM.
Assay [2] addresses T1, Ubiquitin-activating enzyme e1, putative (Leishmania donovani (strain BPK282A1)) (UniProt E9BSI1).
T1 sequence (whole entry): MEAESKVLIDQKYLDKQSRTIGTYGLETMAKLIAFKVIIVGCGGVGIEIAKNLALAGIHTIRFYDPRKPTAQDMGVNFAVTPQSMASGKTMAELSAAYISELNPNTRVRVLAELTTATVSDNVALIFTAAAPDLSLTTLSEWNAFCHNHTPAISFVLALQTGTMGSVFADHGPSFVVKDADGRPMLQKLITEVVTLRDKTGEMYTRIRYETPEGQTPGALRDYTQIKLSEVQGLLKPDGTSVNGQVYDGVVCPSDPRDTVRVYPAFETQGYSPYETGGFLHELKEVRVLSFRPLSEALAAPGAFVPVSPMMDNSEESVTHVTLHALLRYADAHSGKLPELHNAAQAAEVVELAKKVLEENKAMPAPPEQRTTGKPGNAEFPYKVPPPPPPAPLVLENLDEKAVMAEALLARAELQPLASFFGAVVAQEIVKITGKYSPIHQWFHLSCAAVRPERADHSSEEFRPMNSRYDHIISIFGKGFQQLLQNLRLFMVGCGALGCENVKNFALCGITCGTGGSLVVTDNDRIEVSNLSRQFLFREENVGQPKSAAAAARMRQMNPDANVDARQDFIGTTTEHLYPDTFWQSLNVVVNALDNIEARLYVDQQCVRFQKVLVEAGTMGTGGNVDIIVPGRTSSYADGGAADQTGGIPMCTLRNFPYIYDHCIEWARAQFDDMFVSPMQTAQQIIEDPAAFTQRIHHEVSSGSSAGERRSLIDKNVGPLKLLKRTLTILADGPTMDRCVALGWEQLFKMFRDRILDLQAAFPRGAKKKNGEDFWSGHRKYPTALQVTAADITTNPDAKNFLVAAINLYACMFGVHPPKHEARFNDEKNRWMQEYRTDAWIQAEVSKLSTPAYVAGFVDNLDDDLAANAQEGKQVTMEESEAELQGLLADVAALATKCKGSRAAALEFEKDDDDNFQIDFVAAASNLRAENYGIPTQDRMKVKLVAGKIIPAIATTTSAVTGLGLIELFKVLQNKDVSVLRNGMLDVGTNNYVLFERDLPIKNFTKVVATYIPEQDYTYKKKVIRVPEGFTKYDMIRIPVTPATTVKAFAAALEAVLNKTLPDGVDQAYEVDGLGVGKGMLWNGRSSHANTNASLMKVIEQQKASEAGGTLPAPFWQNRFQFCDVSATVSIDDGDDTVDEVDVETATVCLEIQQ
The experiment in a line: Leishmania donovani Ubiquitin Activating Enzyme (LdE1). As to conditions: 30 µM. The format is functional.

Assay [3] concerns the target AMP-activated protein kinase, AMPK (Homo sapiens) (UniProt P54646+O43741+P54619+Q9UGJ0+Q9Y478+Q13131+Q9UGI9). Briefly: AMP-dependent Kinase enzyme assay. An in vitro enzyme assay that detects ADP turnover that is directly proportional to AMPK activity. This uses naive AMPK that is activated during the assay with MK-8722. Type of assay: functional. As to conditions: 30 µM.

Assay [4] concerns the target Sialic acid-binding Ig-like lectin 9 (Homo sapiens) (UniProt Q9Y336). Briefly: Hs-Siglec9 ALPHAscreen SOP 20170721. As to conditions: 10 µM. A general note: In Alpha technology, singlet oxygen from a donor bead excites a nearby acceptor bead.
The test system of another assay is Trypanosoma cruzi. The experiment in a line: Trypanosoma cruzi phosphomannomutase and mannose-1-phosphate guanylyltransferase assay. Type of assay: functional. As to conditions: 10 µM.
The target in assay [5] is T2, Arginase-2, mitochondrial (Homo sapiens) (UniProt P78540).
T2 sequence (whole entry): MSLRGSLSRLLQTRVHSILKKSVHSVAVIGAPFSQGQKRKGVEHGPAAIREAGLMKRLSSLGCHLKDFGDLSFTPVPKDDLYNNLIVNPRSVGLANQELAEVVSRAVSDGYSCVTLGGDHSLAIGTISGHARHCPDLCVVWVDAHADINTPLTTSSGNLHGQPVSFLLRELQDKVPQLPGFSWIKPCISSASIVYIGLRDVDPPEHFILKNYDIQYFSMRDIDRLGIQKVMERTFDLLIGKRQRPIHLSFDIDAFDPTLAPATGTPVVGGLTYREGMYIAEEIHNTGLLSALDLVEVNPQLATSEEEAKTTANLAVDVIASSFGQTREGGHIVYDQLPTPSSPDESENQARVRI
Briefly: in vitro enzyme assay to detect the production of urea directly proportional to the activity of Arginase II. Also: in the data most compounds retested in dose-response had high values. The format is functional. The settings on record: 33.3 µM.

The target in assay [6] is T3, Proteasome subunit beta (Trypanosoma cruzi) (UniProt O96673).
T3 sequence (whole entry): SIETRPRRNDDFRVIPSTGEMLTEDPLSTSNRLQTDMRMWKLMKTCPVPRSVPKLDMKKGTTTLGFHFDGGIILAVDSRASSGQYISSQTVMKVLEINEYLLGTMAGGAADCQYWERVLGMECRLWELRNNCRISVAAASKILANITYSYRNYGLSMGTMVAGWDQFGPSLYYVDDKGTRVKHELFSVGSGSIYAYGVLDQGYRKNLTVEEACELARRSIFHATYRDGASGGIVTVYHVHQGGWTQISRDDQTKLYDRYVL
Briefly: Trypanosoma cruzi proteasome chymotrypsin-like activity (TcProtChymo) assay. Also: in the data most compounds retested in dose-response had high values. As to conditions: 9.37 µM. The format is functional.

The species named for the next assay is Homo sapiens. Briefly: To identify inhibition of the IFN signalling (Jak-Stat) pathway via expression of an eGFP reporter gene under the control of an IFN-stimulated response element (ISRE) containing MxA promoter. The settings on record: 30 µM. Type of assay: functional. A general note: A reporter such as luciferase makes a cellular process visible.
For assay [7], the target named is T4, Tyrosyl-tRNA synthetase, putative (Trypanosoma cruzi (strain CL Brener)) (UniProt Q4DSP6).
T4 sequence (whole entry): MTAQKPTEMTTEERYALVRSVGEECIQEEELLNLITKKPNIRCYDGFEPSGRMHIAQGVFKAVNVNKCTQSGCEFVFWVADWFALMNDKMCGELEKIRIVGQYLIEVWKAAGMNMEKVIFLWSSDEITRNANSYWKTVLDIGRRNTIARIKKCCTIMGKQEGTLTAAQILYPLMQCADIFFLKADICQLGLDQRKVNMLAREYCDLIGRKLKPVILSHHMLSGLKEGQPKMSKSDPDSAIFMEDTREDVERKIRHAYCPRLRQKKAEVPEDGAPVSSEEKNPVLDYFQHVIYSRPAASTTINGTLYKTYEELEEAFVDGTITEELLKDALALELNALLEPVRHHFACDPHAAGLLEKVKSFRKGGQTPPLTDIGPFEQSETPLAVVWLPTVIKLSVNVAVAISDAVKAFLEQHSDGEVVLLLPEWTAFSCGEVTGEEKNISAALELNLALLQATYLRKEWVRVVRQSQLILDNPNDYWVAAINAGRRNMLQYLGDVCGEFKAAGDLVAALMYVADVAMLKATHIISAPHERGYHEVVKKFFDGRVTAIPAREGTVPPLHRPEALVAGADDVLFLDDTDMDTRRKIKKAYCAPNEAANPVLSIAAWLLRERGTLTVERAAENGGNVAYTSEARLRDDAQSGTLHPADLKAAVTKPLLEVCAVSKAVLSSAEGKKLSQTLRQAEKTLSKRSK
Briefly: Trypanosoma cruzi tyrosyl tRNA synthetase (TcYRS) _High Tyrosine SOP. Also: in the data most compounds retested in dose-response had high values. The format is functional. As to conditions: 30 µM.

Assay [8] deals with T4, Tyrosyl-tRNA synthetase, putative (Trypanosoma cruzi (strain CL Brener)). The experiment in a line: Trypanosoma cruzi tyrosyl tRNA synthetase (TcYRS) SOP. The format is functional. As to conditions: 30 µM.
Assay [9] concerns the target Chromo domain-containing protein 1 (Saccharomyces cerevisiae (strain ATCC 204508 / S288c) (Baker's yeast)) (UniProt P32657). Briefly: ScCHD-1 Enzyme Inhibition Assay. Also: in the data most compounds retested in dose-response had high values. The format is functional. As to conditions: 30 µM.

Structures are written as SMILES. For some of these results: Measured potencies and affinities stand elsewhere.

Protein translocase subunit SecA (Escherichia coli (strain K12)), sequence (P10408 whole entry): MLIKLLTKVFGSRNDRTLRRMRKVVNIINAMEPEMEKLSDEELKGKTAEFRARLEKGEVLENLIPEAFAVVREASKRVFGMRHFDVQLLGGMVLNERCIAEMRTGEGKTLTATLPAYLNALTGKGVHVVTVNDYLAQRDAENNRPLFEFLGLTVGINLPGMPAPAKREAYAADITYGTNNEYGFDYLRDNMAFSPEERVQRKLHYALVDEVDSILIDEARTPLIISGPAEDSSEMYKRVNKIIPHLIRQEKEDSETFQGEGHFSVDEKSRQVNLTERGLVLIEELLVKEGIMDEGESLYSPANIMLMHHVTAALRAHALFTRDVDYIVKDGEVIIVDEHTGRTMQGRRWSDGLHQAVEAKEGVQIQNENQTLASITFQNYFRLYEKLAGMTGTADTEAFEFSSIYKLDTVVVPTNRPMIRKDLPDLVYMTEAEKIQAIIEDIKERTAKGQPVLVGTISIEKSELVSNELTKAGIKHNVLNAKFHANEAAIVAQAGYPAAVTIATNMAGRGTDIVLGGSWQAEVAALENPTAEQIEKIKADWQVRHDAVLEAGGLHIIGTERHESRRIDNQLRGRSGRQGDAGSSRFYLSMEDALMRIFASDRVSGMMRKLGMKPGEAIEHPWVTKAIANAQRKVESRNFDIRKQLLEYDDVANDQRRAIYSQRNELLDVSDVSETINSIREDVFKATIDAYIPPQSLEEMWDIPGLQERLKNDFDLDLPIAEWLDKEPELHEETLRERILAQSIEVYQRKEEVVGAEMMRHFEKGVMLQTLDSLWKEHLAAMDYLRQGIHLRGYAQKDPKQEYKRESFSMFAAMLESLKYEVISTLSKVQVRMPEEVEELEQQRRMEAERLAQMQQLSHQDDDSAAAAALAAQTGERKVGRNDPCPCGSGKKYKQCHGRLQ
Sialic acid-binding Ig-like lectin 9 (Homo sapiens), sequence (Q9Y336 whole entry): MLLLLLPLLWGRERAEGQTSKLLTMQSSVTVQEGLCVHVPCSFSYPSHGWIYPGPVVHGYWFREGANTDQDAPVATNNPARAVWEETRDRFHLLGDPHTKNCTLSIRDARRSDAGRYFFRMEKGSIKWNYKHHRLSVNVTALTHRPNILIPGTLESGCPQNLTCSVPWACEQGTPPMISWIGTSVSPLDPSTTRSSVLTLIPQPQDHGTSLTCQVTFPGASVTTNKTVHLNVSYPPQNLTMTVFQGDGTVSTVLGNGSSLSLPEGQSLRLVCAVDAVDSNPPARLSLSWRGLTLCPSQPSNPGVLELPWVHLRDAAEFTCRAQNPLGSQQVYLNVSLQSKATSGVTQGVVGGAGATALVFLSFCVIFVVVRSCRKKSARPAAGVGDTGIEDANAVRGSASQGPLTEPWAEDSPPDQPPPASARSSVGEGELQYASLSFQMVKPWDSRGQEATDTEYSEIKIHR
Chromo domain-containing protein 1 (Saccharomyces cerevisiae (strain ATCC 204508 / S288c) (Baker's yeast)), sequence (P32657 whole entry, the tested form may be a part): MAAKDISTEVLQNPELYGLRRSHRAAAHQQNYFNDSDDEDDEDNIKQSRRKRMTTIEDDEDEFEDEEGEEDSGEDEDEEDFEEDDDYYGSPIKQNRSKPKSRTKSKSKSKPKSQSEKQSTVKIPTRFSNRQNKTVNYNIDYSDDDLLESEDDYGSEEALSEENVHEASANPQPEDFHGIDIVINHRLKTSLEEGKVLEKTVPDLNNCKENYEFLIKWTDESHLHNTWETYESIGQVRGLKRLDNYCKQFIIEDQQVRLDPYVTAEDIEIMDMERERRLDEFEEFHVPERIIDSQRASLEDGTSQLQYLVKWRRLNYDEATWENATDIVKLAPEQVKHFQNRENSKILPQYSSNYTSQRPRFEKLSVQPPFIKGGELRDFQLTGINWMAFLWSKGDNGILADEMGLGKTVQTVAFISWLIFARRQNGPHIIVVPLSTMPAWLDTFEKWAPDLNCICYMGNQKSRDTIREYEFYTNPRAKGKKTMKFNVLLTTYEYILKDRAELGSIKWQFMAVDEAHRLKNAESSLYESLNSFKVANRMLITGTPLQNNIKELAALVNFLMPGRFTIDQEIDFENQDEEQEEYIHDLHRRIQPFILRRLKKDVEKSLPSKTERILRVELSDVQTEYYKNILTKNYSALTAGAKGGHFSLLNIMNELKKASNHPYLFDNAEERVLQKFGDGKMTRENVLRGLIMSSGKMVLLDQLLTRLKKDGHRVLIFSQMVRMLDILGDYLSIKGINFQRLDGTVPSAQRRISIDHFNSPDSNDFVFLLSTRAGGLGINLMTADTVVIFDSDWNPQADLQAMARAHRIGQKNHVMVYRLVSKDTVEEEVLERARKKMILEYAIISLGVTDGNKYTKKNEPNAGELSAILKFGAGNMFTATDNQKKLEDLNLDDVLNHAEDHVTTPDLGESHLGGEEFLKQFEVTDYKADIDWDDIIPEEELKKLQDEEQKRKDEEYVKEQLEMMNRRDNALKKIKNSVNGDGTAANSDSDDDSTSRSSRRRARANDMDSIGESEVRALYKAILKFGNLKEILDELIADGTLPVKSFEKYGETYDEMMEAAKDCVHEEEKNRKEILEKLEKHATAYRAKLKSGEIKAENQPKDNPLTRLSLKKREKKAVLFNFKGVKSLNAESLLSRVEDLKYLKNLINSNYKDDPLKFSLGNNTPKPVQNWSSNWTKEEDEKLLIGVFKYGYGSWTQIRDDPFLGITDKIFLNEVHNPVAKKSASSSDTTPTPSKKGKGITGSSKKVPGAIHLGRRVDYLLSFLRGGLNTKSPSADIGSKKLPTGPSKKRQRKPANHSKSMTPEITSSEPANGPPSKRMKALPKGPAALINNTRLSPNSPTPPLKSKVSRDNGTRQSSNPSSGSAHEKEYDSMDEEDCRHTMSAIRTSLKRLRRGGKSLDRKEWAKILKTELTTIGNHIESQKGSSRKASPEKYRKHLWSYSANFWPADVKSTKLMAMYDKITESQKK

Turning to `Cc1noc(Cl)c1CC(=O)N1CCCC(n2cccn2)C1` (stereo not drawn), the Percent Effect in [1] was -7.2%; in assay [2] it was 15.8%; in assay [3] it was -1.76%; in [4], 0.841%; with Trypanosoma cruzi, -0.0934%; in [5] it was -3.96%. Besides, the Percent Effect in assay [6] was 0.592%; in the assay listed under Homo sapiens it was -4.99%; in assay [7], 10.3%; in [8], 16.1%; in assay [9], 1.45%.

With `CCNC(=O)c1ccc2c(c1)nc1n2CCN(Cc2ccco2)C1`, the Percent Effect in assay [1] is -1.58%; in assay [2], 2.63%; in assay [3] it was 10.5%; in assay [4] it was 1.2%; in the assay with Trypanosoma cruzi, -0.0974%; in assay [5], -4.73%. The Percent Effect in assay [6] is 13.7%; in the assay filed under Homo sapiens, 8.32%; in assay [7] it was 0%; in [8], 0%; in assay [9], -5.62%.

For `CNS(=O)(=O)c1cccc(CNC(=O)c2c(C)nn(C)c2C)c1`, the Percent Effect was -5.54% in [1]; 11.4% in assay [2]; -3.57% in [3]; -3.8% in [4]; -2.15% in the assay on Trypanosoma cruzi; 1.07% in assay [5]. The Percent Effect in assay [6] is 9.78%; in the assay filed under Homo sapiens, 30.5%; in assay [7], -1.04%; in assay [8] it was 2.53%; in assay [9], -12.7%.

Turning to `CN(Cc1cscn1)C1CCCN(Cc2noc(C3CC3)n2)C1` (stereo not drawn), the Percent Effect in [1] is -0.734%; in [2], 23.7%; in [3] it was -5.57%; in assay [4] it was -10.6%; in the assay on Trypanosoma cruzi, 2.33%; in [5], 0.36%. For the same molecule, the Percent Effect in assay [6] was 12.9%; in the assay listed under Homo sapiens, 0.628%; in assay [7] it was 7.39%; in assay [8], 28.4%; in assay [9], -12.5%.

On to `O=C(NCCN1CCCc2ccccc21)c1scnc1Cl`, for which the Percent Effect in [1] is -4.96%; in assay [2], 2.63%; in assay [3], 0.379%; in assay [4], -2.42%; in the assay with Trypanosoma cruzi, 2.52%; in assay [5] it was -0.719%. For the same molecule, the Percent Effect in [6] was 2.96%; in the assay filed under Homo sapiens, -9.38%; in [7], 7.39%; in [8] it was 1.24%; in [9], 3.5%.

On to `CC1(C)CC(N2Cc3nc(N)ncc3C2=O)CC(C)(C)N1`, for which the Percent Effect in [1] is 0.646%; in assay [2], 10.4%; in assay [3], -3.77%; in [4], 8.41%; with Trypanosoma cruzi, 4.23%; in [5], -35.9%. Besides, the Percent Effect is 10.7% in assay [6]; 11% in the assay listed under Homo sapiens; 6.45% in assay [7]; 21% in assay [8]; -5.13% in [9].

For the molecule `COCCN1CCN(C(=O)c2cc(C(C)C)on2)[C@H]2CS(=O)(=O)C[C@H]21`, the Percent Effect in assay [1] was -4.23%; in [2] it was 1.39%; in assay [3], -4.33%; in assay [4] it was -3.43%; with Trypanosoma cruzi, -3.6%; in [5], -0.442%. The Percent Effect is 17.2% in [6]; -5.77% in the assay listed under Homo sapiens; 2.1% in assay [7]; 0% in assay [8]; -2.65% in assay [9].

Consider `CC(=O)NCC(=O)N1CCC2(CC1)CN(c1cccnc1)C(=O)CO2`, for which the Percent Effect in assay [1] is -1.82%; in [2] it was 13.5%; in assay [3], -3.23%; in assay [4], -10.1%; in the assay with Trypanosoma cruzi, -3.42%; in assay [5], 2.87%. The Percent Effect in assay [6] is 26.2%; in the assay listed under Homo sapiens, -0.0812%; in assay [7], -1.08%; in assay [8], 10.3%; in assay [9], 0.305%.
